The results in this text go back to PubChem BioAssay (NCI).

The panel holds about 79,000 compounds, 15% with a hit somewhere; the sample as a whole holds those more often. Values without a mark were called inactive. Active and inactive are the calls of the source. Cut-off read from the data, not from the text of the source: active = growth inhibition above about 70%; inactive = the rest.

This assay is described as follows: NCI Yeast Anticancer Drug Screen. Data for the mlh1 rad18 strain (AID 175). The following applies: S. cerevisiae mlh1 rad18 strain growth inhibition; at 50.0 µM; hits give high values. In outline: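 A repair-deficient yeast strain is exposed to test compound, and growth is scored relative to vehicle-treated controls.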
Consider `COc1ccc(OC)c(/C=C/C(=O)NC(CO)CSCSC)c1` (stereo not given), for which the growth inhibition is -24.4%. Regarding `CC(=O)Nc1ccc(S(=O)(=O)N/N=C/c2ccc3c(c2)OCO3)cc1`, the growth inhibition was -20.5%. Consider `CCCC(CC/C(C)=N/NC(N)=O)[N+](=O)[O-]` (stereo not given), for which the growth inhibition is 8.5%. For the compound `O=CC(NC(=O)C(O)C(O)C(O)C(O)CO)C(O)C(O)C(O)CO` (stereo not given), the growth inhibition is 1.15%. Take `NC(=O)C1CCc2ccccc2C1` (stereo not given): the growth inhibition is -9.45%. With `Cc1ccc(S(=O)(=O)N/N=C2/CCC(C(C)(C)C)CC2Br)cc1` (stereo not given) the figure was 2.1%; with `CCN(c1ccccc1)c1ncnc2nc[nH]c12`, -5.5%; with `Cc1ccc(S(=O)(=O)C(=S)N(C)N(C)C)cc1`, 88% (active). As to `OC1CCC2=C(C1)C1CCC2C1` (stereo not given), the growth inhibition was 15.8%. `O=C(Nc1ccc(Cl)c(Cl)c1)Oc1ccc(-c2ccccc2)cc1`: the growth inhibition is 95.7% (active). For the compound `Nc1nc(C2CCCC2)c(Br)c(=O)[nH]1`, the growth inhibition is -8.75%.

Regarding `COC(=O)c1c(C=O)cccc1[N+](=O)[O-]`, the growth inhibition was 15.2%. In the case of `CN(C)CC1CCC/C(=C\c2ccccc2)C1=O` (stereo not given), the growth inhibition was 16.7%. With `CCN1N=CSC12C(=O)N(c1ccccc1)C(=O)N2c1ccccc1` (stereo not given) the figure was -38.6%; with `CCOC(=O)C(N=Nc1ccccc1)C(=O)c1ccccc1` (stereo not given), 28.5%. Turning to `CCCC(C)(C)O`, the growth inhibition is -3.65%. Consider `CCOC(=O)/C(C)=C(/C)Nc1ccccc1`, for which the growth inhibition was 2.7%. As to `CCn1c(C)nc([N+](=O)[O-])c1Sc1ncn[nH]1`, the growth inhibition is -59.7%. With `Cc1ccc(N=C2c3cc([N+](=O)[O-])ccc3-c3ccc([N+](=O)[O-])cc32)cc1` the figure was -2.25%; with `CCCC[N+](CCCC)(CCCC)CC(=O)[O-]`, -24.6%; with `O=C(N/N=C/C=C/c1ccccc1)NNC(=O)c1cc([N+](=O)[O-])cc([N+](=O)[O-])c1`, 24.2%. Consider `CC(O)c1nc2c3ccccc3ccc2n1C` (stereo not given), for which the growth inhibition is -8.6%.

Consider `Cc1cccc(C(=O)OCc2ccccc2CN2CCCCC2)c1`, for which the growth inhibition was -3.6%.

Consider `CC(=O)OCc1cocc1COC(C)=O`, for which the growth inhibition is 8.3%.

Consider `C=CCOC(=O)NC1C(OC(C)[C@@H](NC(=O)OCc2ccccc2)C(=O)OC(C)(C)C)OC(COC(C)=O)C(OC(C)=O)C1OC(C)=O` (stereo not given in full), for which the growth inhibition is -4.15%. Under `COc1ccc(CCN2C(CC(=O)c3ccccc3)CCCC2CC(=O)c2ccccc2)cc1OC` (stereo not given) stands -2.75%; under `CCCCC(CC)COS(=O)(=O)O` (stereo not given), -42%; under `C=C1CC(CCCCC2CC(=C)C(=O)O2)OC1=O` (stereo not given), -24.6%. For the compound `Clc1ccc(Nc2ncnc3oc(-c4ccccc4)c(-c4ccccc4)c23)cc1`, the growth inhibition was 4.65%. Under `CCn1c(=O)c(Cl)c2n(C)c3ccccc3n2c1=O` stands -1.05%; under `CCC(=O)Oc1cccc2ccccc12`, -8.05%. Consider `CCOc1cc2c(cc1C(C)c1ccc(OCc3ccccc3)cc1)OCO2` (stereo not given), for which the growth inhibition was -20.1%. Consider `C[N+]12CCCCC1CC2` (stereo not given), for which the growth inhibition was 9.85%. Under `COc1cc(-c2nnc3n2NC=C(C(=O)O)S3)cc(OC)c1OC` stands 21.8%. With `CCOC(=O)C(Cc1ccccc1Cl)(NC(C)=O)C(=O)OCC` the figure was -20.1%; with `CC(Nc1ncccn1)Nc1ncccn1`, -1.75%; with `CCN(CC)c1ccc(N=C2C=CC(=O)C(NC(C)=O)=C2)c(C)c1`, 13.3%. For the compound `Cc1ccc(C(=O)Cc2nc3c([nH]c2=O)c(C)nn3-c2ccccc2)c(C)c1`, the growth inhibition is 4.7%.

Take `Cc1nc(-n2nc(-c3ccccc3)cc2-c2ccccc2)sc1C(/C=C/c1ccc([N+](=O)[O-])cc1)=N/NC(N)=S`: the growth inhibition is 33.7%. `O=S(Cc1cc2c(cc1Br)OCO2)c1ccccc1` (stereo not given): the growth inhibition was -29.1%.
